# Screens as filed in PubChem BioAssay.
# Shown are actives, neighbours in structure and some others; about 6.5% of the full set was active somewhere.
# HCMV inh: human cytomegalovirus inhibition; hit rate 4.5% among 410,000; HFF cells, HCMV-luciferase reporter, 72 h; stronger effect = lower value; activity change, negative = inhibition, % at 57.5 µM; in the data active means activity change below about -60%; inconclusive means no clear call, values can overlap the other calls; inactive means above about -39%
#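 Compounds were evaluated in HFFs infected with an HCMV luciferase reporter virus (MOI 1 PFU/cell). Luciferase in lysates collected 72 h post infection served as the replication measure.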
# VACV Venus inh: inhibitors of vaccinia virus (Venus reporter) | Vaccinia virus Venus reporter expression, fluorescence | Potency, µM (titrated, usually from 36.5 µM), inactives show top-dose activity change, negative = inhibition, most hits filed as inhibitors | hit rate 0.46% among 330,000 | AID 720580; calls by dose curve; tested in A549 cells; further: potency means the concentration at half of the fitted maximal effect; nearly all actives have a fitted effect of over 30% in size
# VACV mCherry inh: vaccinia inhibition (mCherry reporter) | Vaccinia virus mCherry reporter infection, fluorescence | Potency, µM (highest dose often 36.5 µM), for the others: at the top dose activity change, negative = inhibition, most hits filed as inhibitors | hit rate 0.63% among 310,000; calls by dose curve; tested in A549 cells; further: potency means the concentration at half of the fitted maximal effect; nearly all actives have a fitted effect of over 35% in size
# MARV entry inh: Marburg virus entry inhibition; Marburg virus pseudotyped entry inhibition, cell reporter; Potency, µM (highest dose often 37.8 µM), inactives show top-dose activity change, negative = inhibition, hits mostly inhibitors; hit rate 1.8% among 300,000; calls by dose curve; tested in HEK293 cells; further: potency means the concentration at half of the fitted maximal effect
# FMDV antiviral: antivirals against foot and mouth disease virus; FMDV antiviral cell-based qHTS; Potency, µM (series often up to 57.9 µM), without a hit: at the highest dose activity change, negative = inhibition, most hits filed as inhibitors; hit rate 1.2% among 410,000; calls by dose curve; tested in HEK293T cells; further: read-out not given here; potency means the concentration at half of the fitted maximal effect; nearly all actives have a fitted effect of over 45% in size
# LASV entry inh: Lassa virus entry inhibition. Lassa virus pseudotype entry inhibition, cell reporter. Potency, µM (titrated, usually from 37.9 µM), for the others: at the highest dose activity change, negative = inhibition, usual class: inhibitors. hit rate 1.2% among 300,000. AID 540256; calls by dose curve; tested in HEK293 cells; further: potency means the concentration at half of the fitted maximal effect; nearly all actives have a fitted effect of over 50% in size
# The depositor's hits bear a star; i = inactive; ? = inconclusive; · = no result given; [ ] = dose if it differs, or a comment. On the % scale 0 is the no-effect control and ±100 the full control effect.
SMILES,HCMV inh,VACV Venus inh,VACV mCherry inh,MARV entry inh,FMDV antiviral,LASV entry inh
COc1ccc(N2CCN(C(c3ccccc3OC)c3nnnn3C3CCCC3)CC2)cc1 (stereo unspecified),-17,-19%,·,?,-20%,?
Cc1ccsc1C(=O)C1CCCN(Cc2cnc(N)nc2)C1 (stereo unspecified),15,-13%,?,?,-20%,12%[46.1 µM]
Cc1nc2cc(-c3ccccc3)sc2c(=O)n1N,-89*,-5%,-16%,?,7.1µM*,?
CC1CC(C)CC(C)C(O)C(C#N)=CC=CCC(C2CCCC2C(=O)O)OC(=O)CC(O)C(C)C1 (stereo unspecified),-97*,1.1µM*,?,0.45µM*,?,1.4µM*
O=C(Nc1cccc(-c2csc(Nc3cccc(C(F)(F)F)c3)n2)c1)c1ccccc1,-4,?,?,·,?,·
Cc1cc(C)c(Cn2cnc(-c3ccc([N+](=O)[O-])cc3)c2)c(C)c1,?,0%,i,?,·,-16%
COc1ccc(CN2C(=O)C(n3ccc4ccccc43)c3cccc(F)c32)cc1 (stereo unspecified),-72*,·,·,·,·,·
COc1ccc(/C=N/NC(=O)COc2cccc3ccccc23)c(C(=O)O)c1OC,54,8%,-13%,?,-15%,0%
O=C(COC(=O)c1ccc2c(c1)C(=O)N(c1cccc3ncccc13)C2=O)c1ccc(Cl)cc1,-89*,-17%,i,?,?,?
CC(=O)c1c2c(cc3ccc(Cl)cc13)CCC2,-14,·,·,·,·,·
Cc1ccc(C(=S)N2CCN(Cc3ccccc3)CC2)cc1,-30,-1%,?,5%[46.1 µM],-27%,?
COc1ccc(C2=C(Nc3ccc(Br)c(C)c3)c3ccccc3C2=O)cc1,5,-7%,-14%,-16%[46.1 µM],28µM*,-5%[46.1 µM]
Cc1ccc(CNC(=O)CCCc2nnc3n(C)c(=O)c4sccc4n23)cc1,2,-6%,-8%,·,-27%,-5%[46.1 µM]
Cc1ccc(Cn2ccsc2=NC(=O)COC(=O)c2ccc(O)cc2O)cc1,-79*,·,·,·,1%,·
Cc1ccccc1NCC(=O)N=Nc1c(O)[nH]c2ccc([N+](=O)[O-])cc12,-83*,·,·,·,-25%,·
CCOP(=O)(OCC)c1nc(-c2ccc(Cl)cc2Cl)oc1N1CCCCC1,?,-24%,-1%,?,-20%,6.3µM*
CC(=O)N1CCN(c2ccc(NC(=O)c3ccco3)cc2Cl)CC1,47,-12%,-9%,15%,6%,-4%
CCN=C1S/C(=C\c2cn(CC)c3ccccc23)C(=O)N1CC,58,-11%,-25%,-13%[46.1 µM],-12%,?
Cc1ccc(Cl)cc1Nc1nn2c(=O)c3ccc(C(=O)NCc4ccc(F)cc4)cc3nc2s1,-3,?,?,·,-6%,4%[46.1 µM]
Cc1ccc(-n2nnnc2-c2cnc(N3CCCC3)nc2C(F)(F)F)cc1,?,?,?,-12%,?,?
COc1ccc(NS(=O)(=O)c2cc(NC(=O)C3CCCO3)ccc2N2CCCCC2)cc1 (stereo unspecified),-64*,-9%,-16%,?,76%,?
COc1ccc(/C=C/C(O)=C2/C(=O)N(C)C3(C)CC2c2ccccc2O3)cc1 (stereo unspecified),-85*,·,·,8.2µM*,14µM*,?
CC(CNC(=O)CCc1cn(Cc2ccccc2Cl)c2ccccc12)c1ccccc1 (stereo unspecified),-24,-13%,-11%,·,-7%,-28%[46.1 µM]
COc1ccccc1NC(=O)Nc1nc(CC(=O)N2CCN(c3ccc(F)cc3)CC2)cs1,-23,-28%,?,11µM*,?,?
COc1ccc(N2Cc3ccc(OC)c(OC)c3C2=O)cc1,146,·,·,·,47%,·
SMILES,HCMV inh,VACV Venus inh,VACV mCherry inh,MARV entry inh,FMDV antiviral,LASV entry inh
O=C(c1cc(COc2ccc(F)cc2F)on1)N1CCCC(c2ccccc2)C1 (stereo unspecified),-63*,-31%,-21%,?,14%,7.1µM*
Cc1ccccc1C(=O)Nc1cccc(NC(=O)c2ccc(-c3ccc(Br)cc3)o2)c1,-96*,-21%,·,?,?,?
Cc1oc(-c2ccc(Cl)cc2)nc1CS(=O)CC(=O)NCCCN1CCOCC1 (stereo unspecified),-34,·,·,·,-5%,·
O=C(Nc1ccccc1)c1cccn(Cc2ccccc2)c1=O,-31,-9%,i,?,3%,?
CC(=O)N1c2ccc(S(=O)(=O)NCC3CCC(C(=O)N4CCCCC4)CC3)cc2CC1C (stereo unspecified),-3,·,·,·,6%,·
Clc1ccc2c(c1)CNc1c(ncnc1N1CCOCC1)O2,4,10µM*,·,-1%,?,-14%
O=C(Nc1ccc(Cl)c(S(=O)(=O)N2CCOCC2)c1)c1cn2ccccc2n1,-24,1%,i,31%[46.1 µM],20µM*,?
O=C(Nc1ccc(F)cc1)N1CCCN(c2ccc(C(F)(F)F)cn2)CC1,-62*,-18%,i,?,-17%,-12%[46.1 µM]
C[C@@]12C(=O)OC(=O)[C@]1(C)C1CCC2O1,-99*,1.3µM*,1.1µM*,·,?,·
CCOC(=O)C1CSCCS(=O)(=O)N1Cc1cccc(Cl)c1 (stereo unspecified),14,·,·,·,·,·
Cc1ccc(CN(C(=O)COc2cccc([N+](=O)[O-])c2)c2ccccn2)o1,?,10%,-7%,2.8µM*,-10%,?
CCCS(=O)(=O)c1nc(S(=O)(=O)c2ccc(C)cc2)c(N(C)Cc2ccccc2)s1,?,-15%,i,?,-7%,-20%[46.1 µM]
O=C(Nc1ccccc1C(=O)OCc1cc(=O)n2c3c(sc2n1)CCCC3)c1cccc(Cl)c1,-26,-7%,-12%,·,-5%,-16%[46.1 µM]
O=C(c1cc(-c2ccc(Cl)cc2)n[nH]1)N1CCN(S(=O)(=O)c2ccc(Br)s2)CC1,?,?,11µM*,·,-27%,?
CCN(C(=O)c1cc(S(=O)(=O)N2CCCC2)cn1C)c1ccc(OC)cc1,-33,-9%,-6%,·,54%,-12%[46.1 µM]
CCOc1cc(NC(=S)NCCCN(C)C)c(OCC)cc1NC(=O)c1cccs1,-64*,-9%,-14%,?,0%,2%
Cc1ccc(NCc2ccc(O)c3ncccc23)cc1C,-79*,-11%,-17%,?,-9%,?
CCc1nnc(NC(=O)CSc2ccc(-c3nc4ccccc4[nH]3)cn2)s1,-94*,1%,?,25%,·,?
COc1ccc(CNCCC(c2ccc(OC(C)C)cc2)C(C)C)cc1OC (stereo unspecified),-104*,·,·,?,?,21µM*
Cc1onc(-c2ccccc2Cl)c1C(=O)Oc1ccc(Cl)cc1Cl,?,-12%,-13%,·,-12%,-5%[46.1 µM]
NC(=O)c1nsc(C(=O)N(c2ccc3c(c2)OCCO3)C(C(=O)NCC2CCCO2)c2ccc(F)cc2)c1N (stereo unspecified),-74*,3%,-13%,?,10%,?
O=C(CSc1nccn1-c1cccc(Cl)c1)Nc1cccc2ccccc12,-63*,-2%,i,·,-14%,-19%[46.1 µM]
CC(=O)N1CCOc2ccc(S(=O)(=O)N3CCC(C(=O)Nc4cc(C)ccc4C)CC3)cc21,-64*,-3%,-15%,-1%[46.1 µM],-17%,17%[46.1 µM]
Cc1ccc(S(=O)(=O)Cc2cc(F)c([N+](=O)[O-])cc2[N+](=O)[O-])cc1,·,?,2.8µM*,?,-41%,-21%[46.1 µM]
